Laboratory results as given in the supplement of paper PMC3334620.
Whole data set: some 33,000 sequences, median “E-score (-0.5 to 0.5)” near -0.013, cut for the highest 2% near 0.3. The list comes from a sample in which the highest values are over-represented; it also holds similar and randomly drawn sequences.

Target: T1, Msn1 (UniProt P22148)
T1 sequence: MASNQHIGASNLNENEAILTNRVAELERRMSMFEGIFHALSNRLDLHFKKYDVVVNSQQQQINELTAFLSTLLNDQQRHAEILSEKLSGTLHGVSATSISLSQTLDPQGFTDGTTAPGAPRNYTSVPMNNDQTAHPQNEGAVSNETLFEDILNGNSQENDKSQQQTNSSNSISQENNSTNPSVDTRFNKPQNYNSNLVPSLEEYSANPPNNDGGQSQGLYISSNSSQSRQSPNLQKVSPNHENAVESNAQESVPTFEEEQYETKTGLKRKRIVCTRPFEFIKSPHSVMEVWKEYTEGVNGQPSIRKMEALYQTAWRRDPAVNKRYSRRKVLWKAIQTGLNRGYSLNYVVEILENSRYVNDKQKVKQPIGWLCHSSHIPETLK
Assay: PBM E-score (8-mer binding enrichment) (E-score (-0.5 to 0.5)); higher = stronger / more preferred TF binding
Settings: protein concentration: 200 nM; construct: GST-full length
Experimental: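 Universal 'all 10-mer' protein binding microarrays (Agilent AMADID 015681) probed with GST-tagged S. cerevisiae TFs (full-length or DBD) made by in vitro transcription/translation (PURExpress), about 100-200 nM. Bound TF was detected with fluorescent anti-GST. Each ungapped 8-mer (which stands for itself and its reverse complement) is scored by the PBM enrichment score (E-score), a modified Wilcoxon-Mann-Whitney statistic from -0.5 to +0.5, computed with the Universal PBM Analysis Suite. Scale: above 0.35 generally sequence-specific binding.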

Sequence | PBM E-score
GCAAGGAA | -0.122
CACCCCGC | -0.0608
CACATCCC | -0.14
ACATTTAC | 0.333
ATAATGTG | -0.0687
AAAATTGT | 0.357
CTGGACAG | 0.0403
CGCATTTA | 0.193
AGACATAG | 0.32
CGCCAATC | -0.0945
AATGTCCG | 0.481
GTGAGGCA | -0.0279
AAAAATGT | 0.335
CGGTACAG | 0.054
GCCGACCA | 0.0498
ACTTAGCG | 0.074
ATGTACCC | 0.115
ACCCGGTA | 0.0382
CACGACAA | 0.256
AAAAAATG | 0.287
AACAAAAA | 0.15
CAAGATAA | 0.324

Sequence | PBM E-score
GCATGTCC | 0.459
CAATTGTG | -0.00904
ACGTCTGG | 0.154
AGATTGCC | -0.0449
ACTGTCAT | 0.0249
CCCTTGTC | 0.204
CGCGACAG | -0.00106
CAAACGAG | 0.099
AGTCTGTC | 0.0754
GCCCGTCA | -0.234
CTACCAAA | -0.0795
TGTCACAA | 0.378
CGTGTCTC | 0.26
CGATGTCC | 0.436
ACGTCCTA | 0.354
ATCACTAC | -0.126
AATGTACG | 0.274
GTAGACGA | 0.115
ACGACTCC | -0.181
GCTAGGAC | 0.267
CCATTTTA | 0.259
AATAAAGT | 0.209

Sequence | PBM E-score
CGCAATAA | 0.212
TCGGACGA | 0.199
GATTGTGA | 0.0853
CTACTAGA | -0.0895
TAAGGATA | 0.13
AATTAGTG | 0.33
TGAATGAA | 0.0496
CGATGTTC | -0.0457
ACCAACAG | -0.127
CCAAGAAA | 0.0697
AAGACATT | 0.414
AAATTCGT | 0.256
CCAGGGAC | 0.0428
CCGTGTCG | 0.00655
CAACGACC | -0.156
GCCCGTTA | -0.266
CCCGAGAA | 0.0155
GATCCTTA | -0.107
AAATACCA | -0.0306
ACTAAAAG | 0.0984
ACTGTCCG | 0.183
CACAGACA | 0.36

Sequence | PBM E-score
GAAACGAA | 0.115
AGAGGAGG | -0.382
CCATTGTA | 0.193
ACAGACAA | 0.44
CCTGACAA | 0.202
GCTTTCCC | 0.00071
CGTGACAG | 0.0649
AAATGTAA | 0.238
ACAAATTC | 0.306
GATTGTCA | 0.245
CGGGGACG | -0.152
CCAGCGGC | -0.0286
AACTGAGT | -0.00489
ATTAGGAC | 0.37
AAAAGTAC | 0.366
TAGGGGCA | -0.254
AAAGACAC | 0.213
ATCGGACA | 0.369
CACGGACG | 0.175
AATATGCC | -0.141
AACCTTCT | -0.205
CTATGTAC | 0.189

Sequence | PBM E-score
ACTCTCCG | -0.11
TCTTGTCA | 0.238
GTATGGAC | 0.335
CGCATACG | -0.0304
ACACATAA | 0.217
ATGTCCCA | 0.485
CGGTCCTA | -0.185
GAAGACAA | 0.36
CCCATGTC | 0.316
AGAATGTG | -0.172
CCCAAGGG | -0.22
CTAACTTA | 0.227
CTTGGACC | -0.163
AACGAGTC | -0.0621
AGGTACAC | 0.139
GGCGGCCA | -0.161
GACACGGA | 0.369
CATAGTAG | 0.0607
CTACATTC | -0.121
GAGGACAC | 0.398
ATTACGCG | -0.059
CTGGTCGC | -0.0171
